Laboratory results as given in ChEMBL document CHEMBL3988442, “University of Dundee, Small-Polar-MMV Screening Library” (2021).
For some assays here: Measured potencies and affinities stand elsewhere.

Columns and labels:
Set-up in all cases: scale not given: direction of the effect not stated beside the values
[1] = target: Protein translocase subunit SecA (Escherichia coli (strain K12)) (UniProt P10408); test: Assay to Identify E. coli SecA ATPase Inhibitors; type: functional; conditions: 30 µM
Sequence of Protein translocase subunit SecA (Escherichia coli (strain K12)) (P10408 whole entry): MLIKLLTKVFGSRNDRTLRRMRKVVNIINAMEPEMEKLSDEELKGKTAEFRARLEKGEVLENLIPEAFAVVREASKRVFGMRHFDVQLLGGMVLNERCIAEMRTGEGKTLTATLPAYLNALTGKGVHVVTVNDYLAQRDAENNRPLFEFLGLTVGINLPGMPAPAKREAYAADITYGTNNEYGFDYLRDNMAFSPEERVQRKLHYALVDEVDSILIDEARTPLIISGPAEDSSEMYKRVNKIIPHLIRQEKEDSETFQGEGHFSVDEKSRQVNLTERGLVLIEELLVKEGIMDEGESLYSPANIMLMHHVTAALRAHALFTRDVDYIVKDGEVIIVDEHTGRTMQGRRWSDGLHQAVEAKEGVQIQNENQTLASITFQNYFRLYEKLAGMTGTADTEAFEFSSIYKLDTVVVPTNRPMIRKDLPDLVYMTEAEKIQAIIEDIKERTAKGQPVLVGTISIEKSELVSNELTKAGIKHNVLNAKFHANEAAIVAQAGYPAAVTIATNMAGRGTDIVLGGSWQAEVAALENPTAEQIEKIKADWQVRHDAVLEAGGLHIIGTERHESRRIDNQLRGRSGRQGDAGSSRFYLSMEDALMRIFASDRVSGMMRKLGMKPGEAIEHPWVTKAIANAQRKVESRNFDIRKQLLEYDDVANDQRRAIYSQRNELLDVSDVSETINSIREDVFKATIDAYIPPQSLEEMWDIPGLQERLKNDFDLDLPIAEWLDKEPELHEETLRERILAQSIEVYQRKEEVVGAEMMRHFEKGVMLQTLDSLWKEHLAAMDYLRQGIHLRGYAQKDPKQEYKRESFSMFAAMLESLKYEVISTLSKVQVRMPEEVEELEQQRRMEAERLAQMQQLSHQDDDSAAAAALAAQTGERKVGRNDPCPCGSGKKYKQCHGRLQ

[2] = target: T1, Ubiquitin-activating enzyme e1, putative (Leishmania donovani (strain BPK282A1)) (UniProt E9BSI1); test: Leishmania donovani Ubiquitin Activating Enzyme (LdE1); type: functional; conditions: 30 µM
T1 sequence (whole entry): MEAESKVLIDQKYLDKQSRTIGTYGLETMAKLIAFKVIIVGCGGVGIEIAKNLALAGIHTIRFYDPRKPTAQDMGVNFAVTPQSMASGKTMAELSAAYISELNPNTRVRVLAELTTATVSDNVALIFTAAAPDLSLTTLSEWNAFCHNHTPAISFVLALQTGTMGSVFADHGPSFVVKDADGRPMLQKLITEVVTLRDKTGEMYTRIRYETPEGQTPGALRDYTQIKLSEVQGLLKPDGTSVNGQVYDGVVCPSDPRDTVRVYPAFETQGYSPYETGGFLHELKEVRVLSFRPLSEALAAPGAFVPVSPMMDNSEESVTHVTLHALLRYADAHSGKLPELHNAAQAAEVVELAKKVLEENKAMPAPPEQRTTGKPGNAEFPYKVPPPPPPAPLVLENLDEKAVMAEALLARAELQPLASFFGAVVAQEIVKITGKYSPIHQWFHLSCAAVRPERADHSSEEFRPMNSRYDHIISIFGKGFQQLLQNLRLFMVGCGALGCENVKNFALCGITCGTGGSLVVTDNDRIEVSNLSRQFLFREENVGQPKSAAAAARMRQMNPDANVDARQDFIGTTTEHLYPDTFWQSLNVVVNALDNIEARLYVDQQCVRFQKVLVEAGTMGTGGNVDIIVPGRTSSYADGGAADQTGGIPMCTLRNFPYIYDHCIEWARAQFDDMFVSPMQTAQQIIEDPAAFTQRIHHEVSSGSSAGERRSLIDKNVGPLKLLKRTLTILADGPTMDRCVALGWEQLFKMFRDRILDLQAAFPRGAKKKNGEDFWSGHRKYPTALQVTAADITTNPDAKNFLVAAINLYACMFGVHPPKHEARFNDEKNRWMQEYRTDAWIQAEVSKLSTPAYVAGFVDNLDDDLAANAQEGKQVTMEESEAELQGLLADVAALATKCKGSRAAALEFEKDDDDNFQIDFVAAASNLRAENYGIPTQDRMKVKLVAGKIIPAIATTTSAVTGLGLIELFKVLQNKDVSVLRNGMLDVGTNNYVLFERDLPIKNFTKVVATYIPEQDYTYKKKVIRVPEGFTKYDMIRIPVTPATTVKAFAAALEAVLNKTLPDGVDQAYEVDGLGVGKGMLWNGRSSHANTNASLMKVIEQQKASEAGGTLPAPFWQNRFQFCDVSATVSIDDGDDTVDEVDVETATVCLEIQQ

[3] = target: AMP-activated protein kinase, AMPK (Homo sapiens) (UniProt P54646+O43741+P54619+Q9UGJ0+Q9Y478+Q13131+Q9UGI9); test: AMP-dependent Kinase enzyme assay. An in vitro enzyme assay that detects ADP turnover that is directly proportional to AMPK activity. This uses naive AMPK that is activated during the assay with MK-8722; type: functional; conditions: 30 µM
[4] = target: Sialic acid-binding Ig-like lectin 9 (Homo sapiens) (UniProt Q9Y336); test: Hs-Siglec9 ALPHAscreen SOP 20170721; conditions: 10 µM
Sequence of Sialic acid-binding Ig-like lectin 9 (Homo sapiens) (Q9Y336 whole entry): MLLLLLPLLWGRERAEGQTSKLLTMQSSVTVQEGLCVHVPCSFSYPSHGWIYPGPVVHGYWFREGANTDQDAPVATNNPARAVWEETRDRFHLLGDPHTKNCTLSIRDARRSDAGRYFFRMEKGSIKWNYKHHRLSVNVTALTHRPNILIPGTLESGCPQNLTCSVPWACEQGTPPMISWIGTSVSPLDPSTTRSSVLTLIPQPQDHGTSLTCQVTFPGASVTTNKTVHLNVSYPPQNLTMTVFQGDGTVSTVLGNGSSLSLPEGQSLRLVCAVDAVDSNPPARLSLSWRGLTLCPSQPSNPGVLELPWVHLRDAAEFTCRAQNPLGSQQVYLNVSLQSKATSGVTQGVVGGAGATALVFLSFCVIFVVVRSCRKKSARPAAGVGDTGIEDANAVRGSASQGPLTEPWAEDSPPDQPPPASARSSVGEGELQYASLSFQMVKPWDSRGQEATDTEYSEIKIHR

Trypanosoma cruzi = test: Trypanosoma cruzi phosphomannomutase and mannose-1-phosphate guanylyltransferase assay; type: functional; conditions: 10 µM
[5] = target: T2, Arginase-2, mitochondrial (Homo sapiens) (UniProt P78540); test: in vitro enzyme assay to detect the production of urea directly proportional to the activity of Arginase II; type: functional; conditions: 33.3 µM; also: in the data most compounds retested in dose-response had high values
T2 sequence (whole entry): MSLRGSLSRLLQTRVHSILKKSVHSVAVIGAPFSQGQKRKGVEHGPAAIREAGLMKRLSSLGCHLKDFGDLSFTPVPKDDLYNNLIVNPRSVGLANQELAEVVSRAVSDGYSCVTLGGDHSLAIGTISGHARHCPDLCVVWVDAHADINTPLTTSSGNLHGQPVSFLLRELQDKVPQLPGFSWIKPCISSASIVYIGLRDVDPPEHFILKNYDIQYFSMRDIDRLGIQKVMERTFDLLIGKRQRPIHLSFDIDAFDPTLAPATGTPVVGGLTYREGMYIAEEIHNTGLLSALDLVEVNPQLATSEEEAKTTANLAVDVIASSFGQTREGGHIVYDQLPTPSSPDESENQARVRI

[6] = target: T3, Proteasome subunit beta (Trypanosoma cruzi) (UniProt O96673); test: Trypanosoma cruzi proteasome chymotrypsin-like activity (TcProtChymo) assay.; also: in the data most compounds retested in dose-response had high values; type: functional; conditions: 9.37 µM
T3 sequence (whole entry): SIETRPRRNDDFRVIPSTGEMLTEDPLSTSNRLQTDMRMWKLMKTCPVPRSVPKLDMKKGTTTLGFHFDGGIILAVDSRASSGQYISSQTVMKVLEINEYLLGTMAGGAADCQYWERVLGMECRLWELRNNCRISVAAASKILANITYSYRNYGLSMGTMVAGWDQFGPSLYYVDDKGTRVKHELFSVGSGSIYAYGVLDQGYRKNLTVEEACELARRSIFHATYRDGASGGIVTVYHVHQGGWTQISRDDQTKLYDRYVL

Homo sapiens = organism: Homo sapiens; test: To identify inhibition of the IFN signalling (Jak-Stat) pathway via expression of an eGFP reporter gene under the control of an IFN-stimulated response element (ISRE) containing MxA promoter.; type: functional; conditions: 30 µM
[7] = target: T4, Tyrosyl-tRNA synthetase, putative (Trypanosoma cruzi (strain CL Brener)) (UniProt Q4DSP6); test: Trypanosoma cruzi tyrosyl tRNA synthetase (TcYRS) _High Tyrosine SOP; type: functional; conditions: 30 µM; also: in the data most compounds retested in dose-response had high values
T4 sequence (whole entry): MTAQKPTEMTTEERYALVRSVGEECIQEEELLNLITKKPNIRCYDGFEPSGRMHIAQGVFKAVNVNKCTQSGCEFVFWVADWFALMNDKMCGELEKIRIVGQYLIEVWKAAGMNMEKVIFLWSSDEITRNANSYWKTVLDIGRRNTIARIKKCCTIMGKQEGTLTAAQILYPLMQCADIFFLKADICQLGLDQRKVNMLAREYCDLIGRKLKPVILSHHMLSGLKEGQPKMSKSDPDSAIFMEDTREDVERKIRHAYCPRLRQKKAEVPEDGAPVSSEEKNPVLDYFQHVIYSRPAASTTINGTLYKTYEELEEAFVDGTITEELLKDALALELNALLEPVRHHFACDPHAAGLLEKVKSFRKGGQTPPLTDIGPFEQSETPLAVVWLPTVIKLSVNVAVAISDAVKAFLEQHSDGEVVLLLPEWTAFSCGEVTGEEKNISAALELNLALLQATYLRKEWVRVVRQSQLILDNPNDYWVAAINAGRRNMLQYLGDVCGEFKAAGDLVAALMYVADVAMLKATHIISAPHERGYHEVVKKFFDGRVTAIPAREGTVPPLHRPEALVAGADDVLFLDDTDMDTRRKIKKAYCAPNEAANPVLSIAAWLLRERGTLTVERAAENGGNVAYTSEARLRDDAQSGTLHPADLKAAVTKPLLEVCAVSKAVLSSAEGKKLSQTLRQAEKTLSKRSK

[8] = target: T4, Tyrosyl-tRNA synthetase, putative (Trypanosoma cruzi (strain CL Brener)); test: Trypanosoma cruzi tyrosyl tRNA synthetase (TcYRS) SOP; type: functional; conditions: 30 µM
[9] = target: Chromo domain-containing protein 1 (Saccharomyces cerevisiae (strain ATCC 204508 / S288c) (Baker's yeast)) (UniProt P32657); test: ScCHD-1 Enzyme Inhibition Assay; type: functional; conditions: 30 µM; also: in the data most compounds retested in dose-response had high values
Sequence of Chromo domain-containing protein 1 (Saccharomyces cerevisiae (strain ATCC 204508 / S288c) (Baker's yeast)) (P32657 whole entry, the tested form may be a part): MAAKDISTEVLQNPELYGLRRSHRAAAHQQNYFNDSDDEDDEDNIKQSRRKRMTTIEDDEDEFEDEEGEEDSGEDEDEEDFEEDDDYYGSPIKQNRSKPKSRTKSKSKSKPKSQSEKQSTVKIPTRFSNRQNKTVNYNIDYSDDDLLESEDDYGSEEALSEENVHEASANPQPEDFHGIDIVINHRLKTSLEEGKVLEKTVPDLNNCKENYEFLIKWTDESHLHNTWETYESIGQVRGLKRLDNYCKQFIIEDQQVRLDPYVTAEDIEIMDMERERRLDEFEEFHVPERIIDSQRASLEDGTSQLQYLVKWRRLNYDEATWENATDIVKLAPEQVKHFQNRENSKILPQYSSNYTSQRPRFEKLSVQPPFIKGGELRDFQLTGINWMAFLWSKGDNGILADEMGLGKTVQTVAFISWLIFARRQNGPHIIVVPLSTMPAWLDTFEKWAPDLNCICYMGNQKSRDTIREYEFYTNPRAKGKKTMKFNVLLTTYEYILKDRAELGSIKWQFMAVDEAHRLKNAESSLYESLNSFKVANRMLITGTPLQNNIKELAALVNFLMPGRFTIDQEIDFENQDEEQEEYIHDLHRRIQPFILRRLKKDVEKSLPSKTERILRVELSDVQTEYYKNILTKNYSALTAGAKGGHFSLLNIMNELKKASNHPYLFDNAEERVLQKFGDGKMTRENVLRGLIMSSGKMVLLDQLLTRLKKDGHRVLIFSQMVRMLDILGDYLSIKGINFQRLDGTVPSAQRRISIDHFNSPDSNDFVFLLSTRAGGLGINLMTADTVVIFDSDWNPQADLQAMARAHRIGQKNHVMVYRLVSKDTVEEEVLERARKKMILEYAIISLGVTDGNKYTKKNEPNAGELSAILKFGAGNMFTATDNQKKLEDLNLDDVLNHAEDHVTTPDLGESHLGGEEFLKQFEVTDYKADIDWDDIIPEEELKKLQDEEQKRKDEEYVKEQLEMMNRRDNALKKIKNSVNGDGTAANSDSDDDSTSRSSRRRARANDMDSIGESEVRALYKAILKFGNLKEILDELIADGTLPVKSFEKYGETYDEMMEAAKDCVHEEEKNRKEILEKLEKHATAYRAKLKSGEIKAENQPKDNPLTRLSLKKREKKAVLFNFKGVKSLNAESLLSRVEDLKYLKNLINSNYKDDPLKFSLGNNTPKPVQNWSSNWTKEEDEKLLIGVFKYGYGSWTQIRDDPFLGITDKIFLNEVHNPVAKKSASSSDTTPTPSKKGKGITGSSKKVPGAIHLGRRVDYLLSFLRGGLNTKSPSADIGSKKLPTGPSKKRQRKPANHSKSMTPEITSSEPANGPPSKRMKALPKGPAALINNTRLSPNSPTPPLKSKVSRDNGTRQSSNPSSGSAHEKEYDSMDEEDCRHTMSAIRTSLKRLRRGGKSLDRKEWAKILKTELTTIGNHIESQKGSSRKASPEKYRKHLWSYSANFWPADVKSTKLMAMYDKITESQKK

| SMILES | Percent Effect [1] [%] | Percent Effect [2] [%] | Percent Effect [3] [%] | Percent Effect [4] [%] | Percent Effect (Trypanosoma cruzi) [%] | Percent Effect [5] [%] | Percent Effect [6] [%] | Percent Effect (Homo sapiens) [%] | Percent Effect [7] [%] | Percent Effect [8] [%] | Percent Effect [9] [%] |
| --- | --- | --- | --- | --- | --- | --- | --- | --- | --- | --- | --- |
| CC(C)CCOCCNC(=O)Nc1cc(C(F)(F)F)c[nH]c1=O | -7.54 | 8.11 | 3.62 | 2.66 | -0.464 | -0.924 | 1.62 | 6.69 | 6.93 | 13.4 | 7.34 |
| CCOC(=O)NC(CNC(=O)CCc1ccccn1)CC(C)C (configuration not stated) | -7.25 | 0 | 0.68 | -3.55 | 3.62 | 2.73 | 4.72 | -1.48 | -5.38 | 3.7 | -0.238 |
| CCn1cnnc1CNC(=O)c1cc(Cl)ccc1OC | -2.18 | 8.86 | 8.8 | -1.08 | -2.56 | 3.66 | 11.2 | 7.84 | 9.38 | 15.2 | -11.8 |
| CN(C)C(C(=O)N1CCC(N2CCSCC2)CC1)c1ccccc1F (configuration not stated) | -0.819 | 12.5 | -3.64 | 4.95 | 1.46 | 22.5 | 20.7 | -4.19 | 10.5 | 20.5 | -1.59 |
| Cn1cc(N2CCCC(NCc3cccc4c3OCCCO4)C2)cn1 (configuration not stated) | -4.17 | 16.2 | -10 | 1.61 | 0.472 | -4.01 | 0.721 | 3.65 | 7.39 | 23.5 | -7.98 |
| Cc1nc(C2CCCN(C(=O)c3cnn(C(C)(C)C)c3)C2)no1 (configuration not stated) | -11.7 | 16.5 | -6.15 | -0.567 | 4.82 | -1.07 | 2.74 | -0.962 | 4.17 | 12.7 | -34.2 |
| Cc1cnn(CCNCc2ccc(OCc3csc(C)n3)cc2)c1 | -7.35 | 0 | -1.8 | 8.64 | 10.2 | -1.04 | 8.54 | 11.2 | 3.83 | 11.1 | -5.91 |
| Cc1nc(C)n(C2CCCN(C(=O)c3cc(C(N)=O)cs3)C2)n1 (configuration not stated) | -7.57 | 13.9 | 0.492 | -4 | 0.718 | 1.07 | 8.92 | -7.04 | 2.08 | 12.7 | -31.4 |
| CNC(=O)CS(=O)(=O)Cc1cc(Cl)c2c(c1)OCCCO2 | -1.64 | 12.7 | -5.11 | -6.27 | 3.87 | -2.66 | 7.62 | -4.79 | 10.3 | 24.1 | -6.28 |
| CSc1ccc(S(=O)(=O)N2CCCCC2CCNC(C)=O)cc1 (configuration not stated) | 0.287 | 11 | -3.42 | 4.24 | 1.59 | 1.6 | 14.8 | 9.17 | 7.29 | 16.1 | -5.63 |
| CCC(=O)N1CCN(Cc2cc(-c3ccncc3)nn2C)CC1 | -5.35 | -6.76 | 12.8 | 5.24 | -3.56 | -1.62 | 5.77 | -3.21 | 4.3 | -1.3 | -2.41 |
| CC(CNC(=O)N1CCSCC1)Cc1cccs1 (configuration not stated) | -4.11 | 0 | 0.113 | -1.72 | -0.195 | -2.08 | 5.83 | 1.53 | 4.95 | 6.1 | -3.96 |
| COc1cccc(C(=O)N2CCCC(C(=O)CCc3ccccc3)C2)c1 (configuration not stated) | -1.46 | 11 | 17.6 | 10.9 | 1.96 | 4.54 | 20.1 | 23.4 | 1.07 | 7.5 | -8.9 |
| O=C(c1ccc[nH]1)N1CCc2c(COCC3CC3)cncc2C1 | 0.487 | 13.5 | 0.508 | -7.71 | -4.99 | 0.955 | 29.1 | 0.5 | 3.24 | 12.8 | 0.2 |
| O=C1[C@@H]2CCN(Cc3ccncc3)C[C@@H]2OCCN1c1ccccc1 | -4.52 | 8 | 4.63 | 0.633 | 4.33 | -3.5 | 15.6 | -13.1 | 8.51 | 14.1 | -5.17 |
| c1csc(-c2nc(CN3CCOC(Cn4cncn4)C3)cs2)c1 (configuration not stated) | -4.12 | 7.89 | -2.14 | 1.07 | -3.83 | 0 | 15.5 | -10.6 | 4.43 | 6.17 | -6.35 |
| COc1ccc(CN2C[C@@H]3COC[C@]3(COc3cccnc3)C2)cc1 | -1.95 | 0 | 3.5 | -0.202 | 3.12 | -0.417 | 4.14 | -15.2 | 0 | 6.1 | -0.593 |
| Cc1nc2ccccc2nc1CN1CCCC1c1c(C)nn(C)c1C (configuration not stated) | -4.48 | 1.27 | 5.44 | 6.81 | 5.44 | -1.94 | 2.23 | 3.07 | 5.21 | 17.7 | -26.1 |
| Cc1cc(CN2CCN(C(=O)NCc3ccc(C)s3)CC2)no1 | -0.722 | 17.7 | -2.9 | 3.54 | -4.82 | 10.3 | 3.85 | 15.8 | 2.46 | 21.5 | -5.4 |
| Fc1cccc(-n2ccc(CN3CCCCC3Cn3cncn3)n2)c1 (configuration not stated) | -3.79 | -7.59 | 0.842 | 2.62 | -2.74 | -1.14 | -2.21 | 17 | -2.46 | -8.86 | 2.75 |
| O=C(c1cccnc1O)N(Cc1ccsc1)CC1CCCO1 (configuration not stated) | 0.332 | 13.5 | -1.43 | 6.53 | 4.63 | 12.9 | 12.6 | 15.9 | 5.82 | 17.1 | -0.939 |
| COCCn1c2c(ccc1=O)CC(NS(C)(=O)=O)CC2 (configuration not stated) | -3.49 | 13.3 | -2.12 | -9.48 | -7.68 | -1.63 | -1.15 | 10.7 | 0 | 3.85 | -4.29 |
